Experimental data reported in PubChem BioAssay AID493194 (Broad Institute, 2011).
Results with a measured potency or affinity are listed apart. Records with an inconclusive call do not appear. The source made the active and inactive calls.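 The calls were made as follows: active = a valid curve of falling signal whose half-effect concentration is at most ten times the top tested dose; inconclusive = flat curve at 30 to 70% inhibition, or poor fit; inactive = signal rise, flat within 30%, or potency beyond limit.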

The compounds below were run against Scavenger receptor class B member 1 (Mus musculus) (UniProt Q61009) (assay: inhibitors of SR-BI mediated HDL lipid uptake, dose response, ldlA[mSR-BI] cells, fluorescence, cherry pick (AID 493194;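 also: CHO cells lacking LDL receptor and overexpressing mouse SR-BI; cellular uptake of fluorescently labeled HDL measured as cell fluorescence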)). Details: CHO ldlA[mSR-BI] DiI-HDL uptake fluorescence, 3 h; series mostly up to 35 µM.
Chain of Scavenger receptor class B member 1 (Mus musculus) (Q61009 whole entry, looked up): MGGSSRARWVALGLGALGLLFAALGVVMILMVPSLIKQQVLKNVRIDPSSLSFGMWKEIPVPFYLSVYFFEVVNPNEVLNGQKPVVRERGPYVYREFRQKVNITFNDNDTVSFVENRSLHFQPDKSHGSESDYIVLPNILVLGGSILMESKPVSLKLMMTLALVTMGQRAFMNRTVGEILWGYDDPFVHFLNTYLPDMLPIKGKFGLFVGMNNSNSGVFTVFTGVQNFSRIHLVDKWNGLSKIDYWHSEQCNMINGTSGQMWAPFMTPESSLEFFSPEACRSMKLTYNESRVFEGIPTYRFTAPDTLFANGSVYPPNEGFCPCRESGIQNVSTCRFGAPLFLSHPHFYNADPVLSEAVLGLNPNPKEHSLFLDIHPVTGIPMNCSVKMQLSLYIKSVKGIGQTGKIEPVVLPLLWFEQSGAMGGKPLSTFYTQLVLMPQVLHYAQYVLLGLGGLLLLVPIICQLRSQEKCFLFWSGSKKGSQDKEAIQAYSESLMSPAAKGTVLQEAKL

outcome, inactive:
O=C(Nc1ccc(-c2nc3ccccc3o2)c(O)c1)c1cc(-n2cnnc2)ccc1Cl
CC(=O)c1cc(C#N)c(SCc2ccccc2C#N)nc1C
N#Cc1ccc(Nc2nc(-c3ccc(O)cc3O)cs2)cc1C(F)(F)F
COc1ccc([C@H]2/C=C\CN(S(=O)(=O)c3ccc(C)cc3)[C@@H](C)C(=O)N2Cc2ccc(F)cc2)cc1
CCSCC1COC(c2cccn2Cc2ccc(C)cc2)=N1 (stereo not drawn)
CC(=O)c1c(C)[nH]c(C(=O)OCc2nc3ccsc3c(=O)[nH]2)c1C
O=C(Nc1cccc(-c2cn3c(n2)SCC3)c1)c1ccc2ccccc2n1
Cc1cc(C)cc(N2CN=C3SCC(=O)N3C2)c1
NC(=O)c1cc(-c2ccccc2)sc1NC(=O)CN1CCCCC1
CCCCCCC(=O)Nc1nc(C)c(-c2csc(Nc3ccc(Cl)cc3)n2)s1
CC1CCCCC1NC(=O)c1nn(C)c2c1CS(=O)(=O)c1ccccc1-2 (stereo not drawn)
CCOc1ccccc1COC(=O)c1cccc(-n2cnnn2)c1
Cc1ccc(-c2csc(N3CCN(c4ccc5nc(-c6ccncc6)n(CCN6CCCCC6)c5c4)CC3)n2)cc1
COc1cc(C(=S)N2CCCC2)ccc1OC(=O)c1ccc(Cl)cc1[N+](=O)[O-]
O=C(CN1CCOCC1)Nc1nc(-c2ccc3c(c2)CCN3S(=O)(=O)c2ccccc2)cs1
Cc1ccc(OCC(=O)NNC(=O)C2CCN(c3ncnc4sc(C)c(C)c34)CC2)cc1
O=C(NC1CCCCC1)C(c1ccc2ncccc2c1)N(Cc1ccco1)C(=O)c1ccc2c(c1)OCCO2 (stereo not drawn)
Cc1c(C(=O)N2CC3(CC(c4cccc(NC(=O)CC(c5ccccc5)c5ccccc5)c4)=NO3)C[C@@H]2C(N)=O)cc([N+](=O)[O-])cc1[N+](=O)[O-] (stereo partly drawn)
CC(C)(C)NC(=O)N1CCN(c2ncccc2C(F)(F)F)CC1
CCCC(=O)N1c2ccc(-c3csc(N)n3)cc2CC1C (stereo not drawn)
COc1ccccc1NC(=O)CN1CCN(CC(=O)Nc2ccc(OCc3ccccc3)cc2)CC1
COc1cccc(-c2csc(N3CCN(C(=O)NC45CC6CC(CC(C6)C4)C5)CC3)n2)c1
CCOC(=O)C1CCCN(C(=O)c2cc(COc3ccc(C)nc3)on2)C1 (stereo not drawn)
